Results reported in PubChem BioAssay AID1531 (NMMLSC, 2009).
In all, about 290,000 compounds went through this assay and about 3,300 (1.1%) were called active. No stated cut-off is given here; in the data, active means binding response below about 67% or above about 130%; inconclusive means no clear call, values can overlap the other calls; inactive means in between. Only a selection was taken, and actives are over-represented in it overall.

Biological target: Mitogen-activated protein kinase kinase kinase 2 (Homo sapiens) (UniProt Q9Y2U5)
Test: wildtype MEKK2 PB1-MEK5 interaction, increase or decrease – biochemical, multiplex bead flow cytometry, Alexa488-MEK5, primary screen (AID 1531)
Details: Alexa488-MEK5 binding to MEKK2 WT, at 10 µM, actives lie on both sides

Structure (SMILES) | binding response (% of control)
O=C(NCc1ccccc1Cl)NC(=O)c1csc([N+](=O)[O-])c1 | -14% [inhibitor] (active)
COC(=O)C1(C)CC1(c1ccccc1)c1ccccc1 (configuration not stated) | 104% (inactive)
NC(N)=Nc1nc(-c2ccccc2)c2cc(Cl)ccc2n1 | 150% (active)
Cc1cc(S(=O)(=O)c2cc3ccc(O)c(C)c3oc2=O)ccc1F | 102% (inactive)
COc1ccc(/C=N/N=C2/C(=O)Nc3ccccc32)cc1O | 98% (inactive)
COc1ccc(C)cc1Nc1n[n+](-c2ccccc2)c(-c2cccc(Cl)c2Cl)s1 | 120% (inactive)
Cc1ccc(NC(=S)N(CCN2CCCCC2)Cc2ccco2)cc1C | 97% (inactive)
CN(C(=O)CC1C(=O)NCCN1Cc1ccc(F)cc1Cl)C1CCCCC1 (configuration not stated) | 101% (inactive)
CCCCCc1c(C)nc(N2CCN(Cc3ccc4c(c3)OCO4)CC2)[nH]c1=O | 97% (inactive)
CN=C1SC(C(=O)O)CC(=O)N1C (configuration not stated) | 3% (active)
CC(=O)N(C)c1ccc(NC(=O)Nc2cccc3ccccc23)cc1 | 106% (inactive)
C#CCOCCOCCOCCNc1nc(N2CCN(C(=O)[C@H](CCC(=O)O)n3cc(C(N)CO)nn3)CC2)nc(N2CCN(C(=O)[C@H](Cc3ccc(O)cc3)n3cc(C(N)[C@H](C)CC)nn3)CC2)n1 (some centres not stated) | 108% (inactive)
CC1CC(C)CN(S(=O)(=O)c2cccc3nonc23)C1 (configuration not stated) | 109% (inactive)
CC(=O)NCCC(=O)Nc1nc(-c2ccc3c(c2)OCCO3)cs1 | 109% (inactive)
CCOc1ccc(CC(=O)NC2CCN(Cc3ccccc3)CC2)cc1 | 108% (inactive)
CCN(CC)CCN(C(=O)c1ccc(S(=O)(=O)N2CCOCC2)cc1)c1nc2cc3c(cc2s1)OCCO3 | 115% (inactive)
CCN(CC)S(=O)(=O)c1ccc(N2CCOCC2)c(NC(=O)C2CSC3(C)CCC(=O)N23)c1 (configuration not stated) | 100% (inactive)
OC(CNCc1ccc2c(c1)OCO2)COc1ccccc1 (configuration not stated) | 93% (inactive)
Cn1c(SCc2nc3ccccc3s2)nnc1-c1ccc2c(c1)OCO2 | 30% [inhibitor] (active)
COCCNC(=O)CN(Cc1ccco1)C(=O)CCC(=O)Nc1nccs1 | 103% (inactive)
CC1(C)CC[C@]2(C(=O)O)CC[C@]3(C)C(=CCC4[C@@]5(C)CC[C@H](O)C(C)(C)C5[C@H](O)C[C@]43C)[C@@H]2C1 (some centres not stated) | 100% (inactive)
O=C(NCCc1ccccc1)C1CC1 | 103% (inactive)
Cc1ccc(CN(CC(=O)NC2CCCCC2)C(=O)c2csnn2)cc1 | 104% (inactive)
COc1ccc(-c2[nH]ncc2CN(C)Cc2cc(C)[nH]n2)c(F)c1 | 83% (inactive)
O=C(Nc1ccc(C(=O)N2CCCCC2)cc1)c1cccc([N+](=O)[O-])c1 | 100% (inactive)

Structure (SMILES) | binding response (% of control)
CN(CC1CCCO1)S(=O)(=O)c1ccc(C(=O)Nc2ccc(F)cc2)cc1 (configuration not stated) | 98% (inactive)
O=C(NCCc1c[nH]c2ccccc12)C1CCN(Cc2ccc(Br)cc2)CC1 | 125% (inactive)
CC1CCN(c2ccc([N+](=O)[O-])cc2C(N)=O)CC1 | 95% (inactive)
Cc1cccc(OCC(=O)NCCCNC(=O)c2ccccn2)c1 | 98% (inactive)
CN=c1scc(-c2cc(OC)ccc2OC)n1/N=C/c1c(C)[nH]c2ccccc12 | 10% (active)
CC(C)[C@H](NC(=O)N1CCn2c1nc1ccccc12)C(=O)NC1CC1 | 101% (inactive)
CCN(CC)CCOCCOc1ccc(Cl)c2ccccc12 | 7% [inhibitor] (active)
C[C@H]1CCC(=O)N([C@H](CSc2ccccc2)Cc2ccccc2)CC1 | 161% (active)
Nc1ccc(S(=O)(=O)Nc2nccc(/C=C/c3ccc(Br)s3)n2)cc1 | 93% (inactive)
Cc1ccc(C(=O)NCCN2CCOCC2)cc1C | 99% (inactive)
CN(CCc1ccccc1)c1ccc([N+](=O)[O-])cn1 | 102% (inactive)
CCCCNC(=O)CCn1c(=S)[nH]c2cc3c(cc2c1=O)OCO3 | 99% (inactive)
COc1ccc(C2CC(c3cccs3)=NN2c2ccccc2)cc1 (configuration not stated) | 81% (inactive)
O=C(c1ccco1)N1CCN(C(=S)Nc2cc(F)cc(F)c2)CC1 | 102% (inactive)
CC(=O)Oc1ccc(-c2nc3c(C)cccc3c(=O)o2)cc1 | 106% (inactive)
COc1cc(C(=O)NCCOC(=O)c2cccc(N(C)C)c2)cc(OC)c1OC | 96% (inactive)
CCc1ccc(NC(=O)Cn2nnc(C(=O)NCc3ccc(OC)cc3)c2N)cc1 | 104% (inactive)
O=C(NC1CCN(Cc2ccccc2)CC1)c1ccccc1F | 101% (inactive)
Nc1nc(Nc2ccccc2F)nc(NC2CCCCC2)c1[N+](=O)[O-] | 98% (inactive)
CCn1c(NCCc2ccc(OC)c(OC)c2)nc2c1c(=O)n(C)c(=O)n2C | 102% (inactive)
CCC(C)N1CC(=O)N2Cc3[nH]c4ccccc4c3C[C@H]2C1=O (some centres not stated) | 109% (inactive)
O=C(Nc1cnn(Cc2ccc(Cl)cc2)c1)C1CCCC1 | 110% (inactive)
COc1ccc(-c2c(NC(=O)c3ccco3)oc3ccc(Cl)cc3c2=O)cc1 | 104% (inactive)
CN1/C(=C\C(=O)c2cccnc2Cl)C(C)(C)c2ccccc21 | 95% (inactive)
CC(=O)N(CCCN(C)C)c1nc2ccc(C)cc2s1 | 104% (inactive)

Structure (SMILES) | binding response (% of control)
Cc1[nH]c2ccccc2c1C(=O)COC(=O)c1c(-c2ccccc2)noc1C | 113% (inactive)
C#CCOCCOCCOCCNc1nc(N2CCN(C(=O)[C@H](CCC(=O)O)n3cc(C(N)CO)nn3)CC2)nc(N2CCN(C(=O)[C@H](CCCCN)n3cc(C(N)[C@H](C)CC)nn3)CC2)n1 (some centres not stated) | 97% (inactive)
N#C[C@]1(S(=O)(=O)c2ccccc2)C[C@@H]2ON=C(c3cccc(Br)c3)[C@@H]2C1 | 91% (inactive)
COc1cccc(OCC(=O)NNC(=O)c2cnccn2)c1 | 2% [inhibitor] (active)
Cc1nc(/N=C(\N)NC(=O)NC2CCCCC2)nc2ccccc12 | 108% (inactive)
COc1ccc(CNC(=O)C2CCN(S(C)(=O)=O)CC2)cc1 | 42% [inhibitor] (active)
C/C=C/C(=O)OCc1csc(CC(=O)Nc2ccccc2C)n1 | 94% (inactive)
Cc1[nH]c2ccccc2c1/C=N\NC(=O)Cn1nnc(-c2ccccc2)n1 | 107% (inactive)
Cc1c(C)c(C)c(S(=O)(=O)N2CCC3(CC2)OCCO3)c(C)c1C | 108% (inactive)
CN(Cc1ccccc1)C(=O)C(=O)c1cn(CC(=O)N2CCCC2)c2ccccc12 | 106% (inactive)
CCN1C(=NCc2ccc(OC)cc2)N[C@@H](CCc2ccccc2)[C@H](C(=O)NCc2ccc(OC)cc2)[C@H]1C | 139% (active)
CCOc1cc(C)c(S(=O)(=O)NCc2ccccn2)cc1C | 102% (inactive)
CCC1CCCCN1CCCNC(=O)c1cc2c(Cl)nc3ccccc3c2s1 (configuration not stated) | 173% (active)
COc1ccccc1/C=N/Nc1nc(C)c(C(C)=O)s1 | 95% (inactive)
O=C(c1ccc(Cl)cc1)n1cnc2ccccc21 | 106% (inactive)
O=C(NCC1CC1)c1onc(CSc2ccccc2)c1C(=O)NCC1CC1 | 95% (inactive)
O=C(OCc1cc(Cl)ccc1OC(F)F)c1cccnc1 | 281% (active)
Cc1cccc(-c2ncc(CN3CCC(CO)(CCCc4ccccc4)CC3)cn2)c1 | 163% (active)
O=C(CC1SCCNC1=O)Nc1ccc(Cl)c(Cl)c1 (configuration not stated) | 186% (active)
O=C(COc1ccc([N+](=O)[O-])cc1)Nc1ccc(N2CCCC2)cc1 | 103% (inactive)
CCc1ccc(-c2cc3c(=O)n(CC(=O)NCCCN4CCN(Cc5ccccc5)CC4)nc(C)n3n2)cc1 | 141% (active)
CCOc1ccc(/C=C2\SC(=S)N(NC(=O)c3ccncc3)C2=O)cc1OC | 95% (inactive)
CSc1nnc(NC(=O)c2nc(S(=O)(=O)Cc3ccc(C)cc3)ncc2Cl)s1 | 101% (inactive)
COC(=O)c1[nH]c2ccc(Br)cc2c1NC(=O)Oc1ccccc1 | 103% (inactive)
CC1CCCC(C)N1C(=O)CSc1nnnn1C1CCCC1 (configuration not stated) | 100% (inactive)

Structure (SMILES) | binding response (% of control)
O=C(CN1C(=O)c2cccnc2Oc2ccc(Cl)cc21)Nc1ccc(F)cc1 | 50% [inhibitor] (active)
CC1=NN(Cc2ccccc2)C(=O)/C1=C/c1ccc(N(C)C)cc1 | 109% (inactive)
COc1ccc(NC2CCCN(C(=O)c3ccncc3)C2)cc1 (configuration not stated) | 97% (inactive)
COc1cccc(CNC(=O)C2CC(=O)N(C3CCCCCCC3)C2)c1 (configuration not stated) | 94% (inactive)
Nc1ccn(C2CC(O)C(CO)O2)c(=O)n1 (configuration not stated) | 105% (inactive)
CCCOc1ccc(C(=O)NCCc2ccccc2)cc1 | 94% (inactive)
CCOc1ccc(CNC(=O)C2CCCN(c3nnc(C)c4c(C)n(-c5ccccc5)nc34)C2)cc1 (configuration not stated) | 105% (inactive)
CCOC(=O)c1ccc(N2C(=O)CC(N3CCN(C(=O)c4ccccc4)CC3)C2=O)cc1 (configuration not stated) | 96% (inactive)
CN1CCN(CCNC(=O)Nc2ccc([N+](=O)[O-])cc2)CC1 | 105% (inactive)
COC(C[C@@H](O)C[C@@H](O)[C@H](C)OCc1ccccc1)OC | 97% (inactive)
O=C(O)CC/C(=C\c1cc2c(cc1Br)OCO2)c1nc2ccccc2s1 | 95% (inactive)
CC(C)(C)c1nnc(NC(=O)C2c3ccccc3Oc3ccccc32)s1 | 39% [inhibitor] (active)
c1ccc2cc(OCCN3CCCC3)ccc2c1 | 102% (inactive)
CCCCOc1ccc(C(=O)NN2CCN(C)CC2)cc1 | 99% (inactive)
O=C(N/N=C\c1cc2c(cc1Cl)OCO2)c1ccc(Br)s1 | 103% (inactive)
O=C(NCc1ccco1)/C(=C\c1cccc([N+](=O)[O-])c1)NC(=O)c1ccco1 | 101% (inactive)
COc1ccc(OCC(=O)NNC(=O)c2cccc(C)c2)cc1 | 93% (inactive)
COC(=O)CCCC1=CC2=CC(=O)C(C)(OC(=O)c3cccs3)C(=O)C2=CN1c1cccc(C#N)c1 (configuration not stated) | 96% (inactive)
CN(CC(=O)Nc1cccc(F)c1)CC(=O)Nc1cccc([N+](=O)[O-])c1 | 691% (active)
CC(Sc1nc2cc(Cl)ccc2s1)C(=O)Nc1ccc2c(c1)OCO2 (configuration not stated) | 78% (inactive)
CCOc1ccc2nc(N(CCCN(C)C)C(=O)c3ccc(C(=O)c4ccccc4)cc3)sc2c1 | 155% (active)
O=C(NCCCN1CCCCCC1)c1ccc(N2CCCC2=O)cc1 | 193% (active)
